In all, about 340,000 compounds went through this assay and about 1,800 (0.53%) were called active.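 Rule for the calls: active = activation over 3 SD above normal in the single-dose calcium agonist read (cut at about 30% in these data); inactive = the rest.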 The list comes from a sample in which actives are over-represented; it also holds similar structures and randomly drawn compounds.
target: D(2) dopamine receptor (Homo sapiens) (UniProt P14416); assay: HTS Assay for Allosteric Agonists of the Human D2 Dopamine Receptor: Primary Screen for Agonists; conditions: HEK293 T-REx D2 cells, calcium flux agonist mode; at 2 µM; stronger effect = higher value; note: 0% is about no effect
Sequence (P14416 whole entry, looked up): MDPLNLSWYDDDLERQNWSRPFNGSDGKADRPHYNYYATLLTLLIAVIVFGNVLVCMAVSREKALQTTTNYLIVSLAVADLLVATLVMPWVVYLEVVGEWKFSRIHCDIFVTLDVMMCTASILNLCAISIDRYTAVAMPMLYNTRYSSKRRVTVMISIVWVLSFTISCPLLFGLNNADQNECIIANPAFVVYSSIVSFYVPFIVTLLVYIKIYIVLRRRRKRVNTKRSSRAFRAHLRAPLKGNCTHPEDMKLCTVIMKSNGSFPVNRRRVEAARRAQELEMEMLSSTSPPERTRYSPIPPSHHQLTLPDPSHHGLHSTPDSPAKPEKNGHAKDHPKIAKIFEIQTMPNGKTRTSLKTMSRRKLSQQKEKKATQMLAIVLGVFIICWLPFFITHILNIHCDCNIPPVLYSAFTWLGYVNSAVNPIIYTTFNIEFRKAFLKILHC
From the text: NIH Chemical Genomics Center [NCGC] NIH Molecular Libraries Probe Centers Network [MLPCN] MLPCN Grant: NS064831-01 Assay Submitter (PI): David Sibley Dopamine receptors (DARs) are involved in the etiology and/or therapy of a number of neuropsychiatric and endocrine disorders. For instance, all receptor-based antiparkinsonian drugs work via stimulating the D2 DAR subtype whereas all FDA-approved antipsychotic agents are antagonists of this receptor. […] There are three different types of allosteric modulators that we are seeking, two of which will stimulate or augment receptor signaling, allosteric agonists and potentiators, while the third, allosteric antagonists, will attenuate receptor signaling. The present primary screening assay measures compound agonism by tracking calcium flux in a […], inducible Hek293 Trex D2 cell line.
Freshly passaged cells are plated in 1536 well black, clear bottom plates at a density of 4000 cells/well in 3 ul of complete media containing 1x tetracycline inducer. After an overnight incubation at […] in 5% CO2, cells are loaded with 2 ul of the no wash Calcium Assay Kit (ABD Bioquest) and incubated at room temperature for 30 to 90 minutes. Agonist read: A 10 cycle (1 second/cycle) baseline measurement is taken and then the FDSS online 1536 pintool delivers 23 nl of compound library (as well as dopamine controls) to the plate. The plate is measured for kinetically at 1 cycle/sec for 180 seconds and is considered to be the agonist portion of the assay (eg, compounds which activate a positive calcium response during this portion are flagged as potential agonists). Following the 180 second read, 1 ul of either an EC20 (positive modulation assay) or EC80 (negative modulation assay) is delivered by an onboard pipette head. Measurements are taken kinetically for an additional 180 seconds.

activation, active:
Cc1ccccc1OCC(O)CN1CCN(c2ccccn2)CC1 (centres undefined) 64.7%, Cc1ccccc1N1CCN(CCCOc2ccc3c(C)cc(=O)oc3c2)CC1 80.1%, O=C(c1ccco1)N1CCN(Cc2cccc(C(F)(F)F)c2)CC1 59.9%, O=c1cc(CCl)nc2scc(-c3ccccc3)n12 39.4%, CS/C(=C\C(=O)c1ccco1)Nc1ccccc1Cl 34.5%, CCn1c(=O)n(CC)c2cc(N3CCCC3)c(NC(=O)c3ccccc3Br)cc21 36.9%, OCC1(Cc2ccccc2)CCN(Cc2cc3ccccc3o2)CC1 58.8%, c1ccc(-c2cnc(CN3CCN(c4ccccc4)CC3)o2)cc1 40%, O=C(CN1CCN(c2ccccc2F)CC1)c1ccc2c(c1)OCO2 34.1%, COc1cc(OC)c2ccc(=O)oc2c1C(CCN1CCN(c2ccccc2)CC1)c1ccc2c(c1)OCO2 (centres undefined) 78.4%, O=C(c1c(Cl)cccc1Cl)N1CCN(c2cccc3[nH]ccc23)CC1 41.5%, CC(CCc1ccccc1)NCC(O)c1cccc([N+](=O)[O-])c1 (centres undefined) 59.5%, O=C(Nc1ccc(F)cc1F)N1CCCN(CCOc2ccccc2)CC1 41.8%, O=[N+]([O-])c1ccc(C=Nc2ccc(Cl)cc2Cl)s1 33.6%, CCN(CC)c1ccc2oc(=O)c(C)nc2c1 33.2%, O=C(CN1CCN(c2cccc(Cl)c2)CC1)Nc1ccc(S(=O)(=O)N2CCOCC2)cc1 56.5%, COc1cccc(NC(=O)C2CCCN(c3ncnc4c3nc3n4CCCCC3)C2)c1 (centres undefined) 60.2%, CC(C)(C)C(=O)OCc1nc(-c2ccc(O)c(O)c2)cs1 73.8%

activation, inactive:
O=C(CN1CCN(c2ccccc2)CC1)Nc1ccc(F)cc1 19.7%, COc1cc(Cl)c(NC(=O)C(NS(=O)(=O)c2cccs2)C(C)C)c(OC)c1 (centres undefined) 0.0329%, COC(=O)c1ccc(-c2nc3cc(NC(C)=O)ccc3o2)cc1 -2.97%, CCC(C)NC(=O)CCCc1ccccc1 (centres undefined) 1.02%, Cc1cc(C)cc(NC(=O)Cn2nc(N3CCN(c4ccccc4)CC3)ccc2=O)c1 0.0127%, N#C/C=C/N1CCN(Cc2ccc3c(c2)OCO3)CC1 0.771%, Cn1c(CCN2CCCCCC2)nc2cc(NC(=O)Nc3ccccc3)ccc21 1.58%, CCN1CCN(c2ncc3c(n2)CC(c2ccccc2O)CC3=O)CC1 (centres undefined) -0.199%, CCSc1nnc2c(n1)OC(c1ccc(OCC(=O)O)cc1)Nc1ccccc1-2 (centres undefined) -0.918%, COc1cccc(-c2ccc3c(c2)S(=O)(=O)c2cccc(C(=O)O)c2C3=O)c1OC 1.73%, Cc1c(NC(=O)c2cc(=O)c3ccccc3o2)c(=O)n(-c2ccccc2)n1C 0.0233%, COc1cccc(NC(=O)N2CCN(C(=O)c3nsc4ccccc34)CC2)c1 -0.159%, O=c1cc(CN2CCN(c3cccc(Cl)c3)CC2)c2cc3c(cc2o1)CCCC3 -0.276%, CCc1cccc(CC)c1NC(=O)Cn1c(=O)c(-c2cc(C)ccc2NC(C)=O)nc2ccccc21 0.924%, CS(=O)(=O)N1CCN(CC(=O)NC2CCCC2)CC1 -0.0909%, Cc1ccc(Cl)cc1NC(=O)CSc1nccn1C -0.262%, CCN(CC)CCC(c1ccc2c(c1)OCO2)c1c(OC)cc(OC)c2c(-c3ccccc3)cc(=O)oc12 (centres undefined) -1.38%, CC1CCN(S(=O)(=O)c2ccc3c(c2)N(CC(=O)NCc2ccccc2Cl)C(=O)CO3)CC1 -0.934%, CCOC(=O)c1cccc(NC(=O)C2CCN(c3ncnc4c3nc3n4CCCCC3)CC2)c1 -0.296%, Cc1ccc(S(=O)(=O)c2nc(-c3ccco3)oc2SCC(=O)Nc2ccc(F)cc2)cc1 -0.0829%, O=C(CCN1CCN(C/C=C/c2ccccc2)CC1)Nc1cccc(F)c1 1.58%, CC1CCN(c2c(NCc3ccc(C(=O)NCc4ccccc4)cc3)c(=O)c2=O)CC1 -1.43%, O=C(CC1NCCNC1=O)Nc1cc(Cl)cc(Cl)c1 (centres undefined) -0.701%, O=C(Cn1cc(SCc2ccccc2)c2ccccc21)N1CCCCC1 0.397%, CCCCNC(=O)CSc1nc2cc3c(cc2c(=O)n1CCCCCC(=O)NCc1ccc2c(c1)OCO2)OCO3 0.322%, Cc1ccc(CN2CCN(/N=C/c3ccco3)CC2)c(C)c1 0.881%, Cc1ccccc1Nc1nc(N)nc(CSc2nnc3ccccn23)n1 0.185%, COC(=O)c1ccc(Cn2c(SCC(=O)N(C)c3ccccc3)nc3ccccc32)cc1 0.816%, Cc1cc(=O)oc2cc(OCCC[n+]3ccccc3)ccc12 0.774%, CCOc1cc2[nH]c(=S)n(CCCN3CCCC3=O)c(=O)c2cc1OCC -1.56%, COc1ccccc1NC(=O)CCN1CCN(c2ccc(Cl)cc2)CC1 -0.695%, Cc1ccccc1-n1c(C)cc(/C=C2\NC(=O)NC2=O)c1C -0.336%, Cc1cc(C)cc(NC(=O)Cn2c(=O)c3ccccc3n3nncc23)c1 0.456%, COc1ccc(N2CCN(Cc3nnc(-c4ccccc4)o3)CC2)cc1 0%, C=CCSc1nc2c(c(=O)[nH]c(=O)n2C)n1Cc1ccccc1 -0.578%, CN1C(=O)c2[nH]nc(-c3ccc(F)cc3)c2C1c1ccccn1 (centres undefined) 1.23%, CCOC(=O)c1nnn2c3ccccc3c(=O)n(C)c12 0.451%, COc1cccc(OC)c1C(=O)N1CCN(Cc2cccnc2)CC1 1.08%, Cc1ccc(C(=O)Nc2c(C(=O)NC(C)(C)C)oc3ccccc23)cc1 0.0939%, CCOc1ccc(N(Cc2ccccc2)C(=O)c2nc(S(C)(=O)=O)ncc2Cl)cc1 10%, O=C(CSc1n[nH]c(=O)n1-c1ccccc1)Nc1ccccc1C(F)(F)F 0.222%, O=C(c1c(F)cccc1Cl)N1CCN(c2ccccn2)CC1 -0.0487%, CCn1cc(C(=O)N2CCN(C3CCCCC3)CC2)c2cc(OC)c(OC)cc2c1=O 0.186%, Cc1ccc(-n2c(=O)c3cccnc3n2CC(=O)NCc2ccc(F)cc2)cc1C 0.0353%, Cc1ccccc1C(=O)Nc1cc(C)c(O)c(-c2nc3ccccc3o2)c1 -0.387%, CCc1ccccc1NC(=O)c1ccc(F)c(S(=O)(=O)NC2CCCCCC2)c1 0.52%, O=C(CCC1CCCN(C(=O)Cc2ccc(F)cc2)C1)N1CCN(c2ccccn2)CC1 (centres undefined) 0.424%, Cc1ccc(CN2C(=O)N/C(=C/c3cc(C)n(-c4ccccn4)c3C)C2=O)cc1 -1.58%, CCCCCn1c(=O)[nH]c2cc(C(=O)NCCCN3CCCCC3C)ccc2c1=O (centres undefined) 1.64%, CCOC(=O)c1c(C)[nH]c(C)c1S(=O)(=O)NCC(=O)NCc1cccc(C)c1 0.112%, COc1ccc(-c2cc(C(=O)N3CCN(Cc4ccc5c(c4)OCO5)CC3)on2)cc1OC -0.524%, CC(C)c1csc(CN2CCC(CO)(Cc3ccccc3)CC2)n1 0.222%, COc1ccccc1C(=O)Nc1c(C(=O)N(C)Cc2ccccc2)sc2nc(C)c(Cl)c(C)c12 0.563%, Cc1ccc(C)c(N2CCN(C(=O)Cn3nc(C)c4sc5ccccc5c4c3=O)CC2)c1 -0.843%, CCCC(=O)N1c2ccc(-c3csc(N)n3)cc2CC1C (centres undefined) 0.868%, O=C(c1cc2ccccc2o1)N1CCN(Cc2ccccc2)CC1 0.213%, Cc1cc(C)n2nc(C(=O)Oc3ccc4c(c3)OCO4)nc2n1 -0.808%, O=S(=O)(c1ccc(OCC(O)CN2CCN(c3ccccc3Cl)CC2)cc1)N1CCOCC1 (centres undefined) -0.884%, CCc1ccc(CN(Cc2ccco2)C(=O)COc2ccc(Cl)c(C)c2)cc1 3.85%, Cc1ccccc1Nc1nc(N)nc(CSc2ccccc2)n1 0.151%, O=C(NCc1ccc(F)cc1)c1ccc(Cn2c(SCc3ccc(F)cc3)nc3cccnc32)cc1 1.06%, COc1ccccc1-c1noc(-c2ccc(NCc3ccccc3)c([N+](=O)[O-])c2)n1 -0.924%, CCN(CCCNC(=O)CSc1cc(=O)n(C)c2cc(Cl)ccc12)c1cccc(C)c1 0.221%, Cc1nc2nc(SCC(=O)NC3CCC(C)CC3)nn2c(C)c1Cc1ccccc1Cl (centres undefined) -0.0264%, O=C1c2cccc3c([N+](=O)[O-])ccc(c23)C(=O)N1CC1CCCO1 (centres undefined) 3%, CCn1c(=O)cc(OCC(=O)Nc2cc(Cl)c(OC)cc2OC)c2ccccc21 -0.253%, CCOC(=O)c1c(NC(C)=O)c2c3c(sc2n1Cc1c(C)cc(C)cc1C)CCCC3 0.0213%, O=[N+]([O-])c1ccc(N2CCN(CC(O)COc3ccccc3)CC2)cc1 (centres undefined) -0.607%, CCOc1ccc(CNC(=O)c2cccc(Nc3nc4ccccc4n4nnnc34)c2)cc1OC 0.495%, COc1cc(OC)cc(C(=O)N[C@H](C(=O)Nc2nc3ccccc3[nH]2)C(C)C)c1 0.237%, CCC1(c2ccccc2)NC(=O)N(CC(=O)c2ccc3c(c2)OCO3)C1=O (centres undefined) 0.171%

— PubChem BioAssay AID485358 (National Center for Advancing Translational Sciences (NCATS), 2010)
